We go through nine compounds from PubChem BioAssay.

SMILES strings stand for the structures. Activity calls are given as the source filed them.

In test [1] the test system is PRMT1 (protein arginine N-methyltransferase 1). Kind of test: PRMT1 binders on small-molecule microarrays, primary screen, biochemical, small-molecule microarray, 635 nm fluorescence (AID 1088).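 Further: binding of Prmt1 protein to compounds spotted on small-molecule microarray slides.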 Particulars: small-molecule microarray binding, higher = more signal.
A short description of test [2]: yeast growth modulation, basal conditions, primary screen, YJM789 clinical isolate, OD600, 24 h (AID 1089).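 Further: growth of clinical yeast isolate S. cerevisiae YJM 789 seeded 1000 cells per well; test concentration not given here.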 Particulars: S. cerevisiae YJM789 growth, higher = more signal, called active from +8 up or from −8 down.
The nature of test [3]: fission yeast growth modulation, primary screen, strain 972, OD600, 24 h, no modulator (AID 1090).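 Further: basal condition with compound alone and no growth modifier present; test concentration not given here.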 Particulars: S. pombe 972 growth, higher = more signal, called active from +8 up or from −8 down.
Test [4] can be described thus: S. cerevisiae growth modulation with rapamycin, primary screen, strain BY4716, OD600, 96 h (AID 1091). Further: test concentration not given here. Particulars: higher = more signal, called active from +8 up or from −8 down.
Test [5] concerns the target Torsin-1A-interacting protein 2 (Homo sapiens) (UniProt Q8NFQ8). As to the kind of experiment: LULL1 binders on small-molecule microarray, primary screen, cell lysate, human LULL1 lysate, 635/667 nm fluorescence (AID 1092).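 Further: probe is lysate of COS7 cells overexpressing human LULL1; score merges per-feature 667 nm fluorescence with signal-to-noise.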 Particulars: hLULL1 lysate binding, 635 nm fluorescence, higher = more signal.
Test [6] in a line: E. coli growth modulation, two-sided OD650, primary screen, E. coli filamentation project, strain DRC41, 24 h (AID 1093).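 Further: MC1000 strain lacking acrAB efflux and sulA so SOS filamentation is blocked; test concentration not given here.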 Particulars: OD650, 24 h, higher = more signal, called active from +8 up or from −8 down.
Test [7] can be described thus: small-molecule microarray binders of probe aLefty2, primary screen, biochemical, biotinylated probe, 635/667 nm fluorescence (AID 1094).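 Further: score merges spot fluorescence near 667 nm with spot signal-to-noise ratio.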 Particulars: higher = more signal.
The subject of test [8] is Noggin (protein binding on small-molecule microarray). Kind of test: Noggin binders on small-molecule microarray, primary screen, biochemical, 635/667 nm fluorescence (AID 1095).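 Further: score merges 667 nm feature fluorescence with signal to noise over triplicate slides.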 Particulars: 635 nm fluorescence, higher = more signal.
The target of test [9] is Neurogenic locus notch homolog protein 3 (Homo sapiens) (UniProt Q9UM47). As to the kind of experiment: NOTCH3 binders on small-molecule microarray, primary screen, biochemical, 635/667 nm fluorescence (AID 1096). Particulars: NOTCH3 binding, 635 nm fluorescence, higher = more signal.
A short description of test [10]: small-molecule microarray binders of probe aEGFR, primary screen, biochemical, biotinylated probe, 635/667 nm fluorescence (AID 1097).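 Further: probe is a biotinylated anti-EGFR antibody binding compounds printed on slides; score combines fluorescence near 667 nm and signal to noise of each spot.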 Particulars: higher = more signal.
The test system of test [11] is Plasmodium falciparum Sir2 (PF13_0152, Sir2A). As to the kind of experiment: pfSir2 binders on small-molecule microarrays, primary screen, biochemical, small-molecule microarray, 635 nm fluorescence (AID 1098).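 Further: score merges spot fluorescence intensity with its signal-to-noise ratio.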 Particulars: small-molecule microarray binding, fluorescence 635 nm; higher = more signal.
A short description of test [12]: small-molecule microarray binders of probe aDKK1, primary screen, biochemical, biotinylated probe, 635/667 nm fluorescence (AID 1099).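 Further: score merges 667nm spot fluorescence with signal to noise across triplicate slides; reference of the scale not given here.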 Particulars: higher = more signal.
The nature of test [13]: small-molecule microarray binders of probe aCHRDL2, primary screen, biochemical, biotinylated probe, 635/667 nm fluorescence (AID 1100). Particulars: higher = more signal.
Test [14] in a line: splicing luciferase reporter signal modulators, primary screen, spliceosome inhibition project, cell-based, HEK293, splice +/- reporter (AID 1101).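 Further: HEK293 cells carrying a splicing-competent luciferase reporter gene; test concentration not given here.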 Particulars: luminescence, 24 h, higher = more signal, called active from +8 up or from −8 down. (In general: Reporter assays use an easily measured gene product as a stand-in for the process of interest.)
Test [15] deals with Fibroblast growth factor 10 (Homo sapiens) (UniProt O15520). Kind of test: FGF10 binders on small-molecule microarrays, primary screen, biochemical, small-molecule microarray, 635 nm fluorescence (AID 1102). Particulars: FGF10 binding, fluorescence 635 nm, higher = more signal.
For test [16], the system named is glycogen synthase kinase-3 (GSK3A per assay name; protocol says GSK3B). Kind of test: GSK3 binders on small-molecule microarrays, primary screen, biochemical, small-molecule microarray, 635 nm fluorescence, GSK3A (AID 1103). Further: the record names both GSK3A and GSK3B. Particulars: small-molecule microarray binding, fluorescence 635 nm; higher = more signal.
In test [17] the target is Epidermal growth factor receptor (Homo sapiens) (UniProt P00533). As to the kind of experiment: EGFR binders on small-molecule microarrays, primary screen, biochemical, small-molecule microarray, 635 nm fluorescence (AID 1104).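 Further: score merges 667 nm emission intensity with spot signal to noise over triplicate slides.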 Particulars: EGFR binding, higher = more signal.
The target in test [18] is Follistatin-related protein 3 (Homo sapiens) (UniProt O95633). Kind of test: FSTL3 binders on small-molecule microarrays, primary screen, biochemical, small-molecule microarray, 635 nm fluorescence (AID 1105).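 Further: score merges emission near 667 nm and signal to noise per printed spot across three slides.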 Particulars: FSTL3 binding, higher = more signal.
Test [19] has as its target Dickkopf-related protein 1 (Homo sapiens) (UniProt O94907). As to the kind of experiment: DKK1 binders on small-molecule microarrays, primary screen, biochemical, small-molecule microarray, 635 nm fluorescence scan (AID 1106).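 Further: score merges emission near 667 nm with signal to noise over three replicate slides.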 Particulars: DKK1 binding, higher = more signal.
The test system of test [20] is Inhibin beta A chain (activin A). As to the kind of experiment: INHBA (activin A) binders on microarrays, primary screen, biochemical, small-molecule microarray, 635 nm fluorescence scan (AID 1107).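 Further: mouse activin A protein probed at 4.33 µg/mL on printed slides; score merges bound-protein fluorescence near 667 nm with spot signal-to-noise.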 Particulars: small-molecule microarray binding, higher = more signal.

Chain of Neurogenic locus notch homolog protein 3 (Homo sapiens) (Q9UM47 whole entry, looked up): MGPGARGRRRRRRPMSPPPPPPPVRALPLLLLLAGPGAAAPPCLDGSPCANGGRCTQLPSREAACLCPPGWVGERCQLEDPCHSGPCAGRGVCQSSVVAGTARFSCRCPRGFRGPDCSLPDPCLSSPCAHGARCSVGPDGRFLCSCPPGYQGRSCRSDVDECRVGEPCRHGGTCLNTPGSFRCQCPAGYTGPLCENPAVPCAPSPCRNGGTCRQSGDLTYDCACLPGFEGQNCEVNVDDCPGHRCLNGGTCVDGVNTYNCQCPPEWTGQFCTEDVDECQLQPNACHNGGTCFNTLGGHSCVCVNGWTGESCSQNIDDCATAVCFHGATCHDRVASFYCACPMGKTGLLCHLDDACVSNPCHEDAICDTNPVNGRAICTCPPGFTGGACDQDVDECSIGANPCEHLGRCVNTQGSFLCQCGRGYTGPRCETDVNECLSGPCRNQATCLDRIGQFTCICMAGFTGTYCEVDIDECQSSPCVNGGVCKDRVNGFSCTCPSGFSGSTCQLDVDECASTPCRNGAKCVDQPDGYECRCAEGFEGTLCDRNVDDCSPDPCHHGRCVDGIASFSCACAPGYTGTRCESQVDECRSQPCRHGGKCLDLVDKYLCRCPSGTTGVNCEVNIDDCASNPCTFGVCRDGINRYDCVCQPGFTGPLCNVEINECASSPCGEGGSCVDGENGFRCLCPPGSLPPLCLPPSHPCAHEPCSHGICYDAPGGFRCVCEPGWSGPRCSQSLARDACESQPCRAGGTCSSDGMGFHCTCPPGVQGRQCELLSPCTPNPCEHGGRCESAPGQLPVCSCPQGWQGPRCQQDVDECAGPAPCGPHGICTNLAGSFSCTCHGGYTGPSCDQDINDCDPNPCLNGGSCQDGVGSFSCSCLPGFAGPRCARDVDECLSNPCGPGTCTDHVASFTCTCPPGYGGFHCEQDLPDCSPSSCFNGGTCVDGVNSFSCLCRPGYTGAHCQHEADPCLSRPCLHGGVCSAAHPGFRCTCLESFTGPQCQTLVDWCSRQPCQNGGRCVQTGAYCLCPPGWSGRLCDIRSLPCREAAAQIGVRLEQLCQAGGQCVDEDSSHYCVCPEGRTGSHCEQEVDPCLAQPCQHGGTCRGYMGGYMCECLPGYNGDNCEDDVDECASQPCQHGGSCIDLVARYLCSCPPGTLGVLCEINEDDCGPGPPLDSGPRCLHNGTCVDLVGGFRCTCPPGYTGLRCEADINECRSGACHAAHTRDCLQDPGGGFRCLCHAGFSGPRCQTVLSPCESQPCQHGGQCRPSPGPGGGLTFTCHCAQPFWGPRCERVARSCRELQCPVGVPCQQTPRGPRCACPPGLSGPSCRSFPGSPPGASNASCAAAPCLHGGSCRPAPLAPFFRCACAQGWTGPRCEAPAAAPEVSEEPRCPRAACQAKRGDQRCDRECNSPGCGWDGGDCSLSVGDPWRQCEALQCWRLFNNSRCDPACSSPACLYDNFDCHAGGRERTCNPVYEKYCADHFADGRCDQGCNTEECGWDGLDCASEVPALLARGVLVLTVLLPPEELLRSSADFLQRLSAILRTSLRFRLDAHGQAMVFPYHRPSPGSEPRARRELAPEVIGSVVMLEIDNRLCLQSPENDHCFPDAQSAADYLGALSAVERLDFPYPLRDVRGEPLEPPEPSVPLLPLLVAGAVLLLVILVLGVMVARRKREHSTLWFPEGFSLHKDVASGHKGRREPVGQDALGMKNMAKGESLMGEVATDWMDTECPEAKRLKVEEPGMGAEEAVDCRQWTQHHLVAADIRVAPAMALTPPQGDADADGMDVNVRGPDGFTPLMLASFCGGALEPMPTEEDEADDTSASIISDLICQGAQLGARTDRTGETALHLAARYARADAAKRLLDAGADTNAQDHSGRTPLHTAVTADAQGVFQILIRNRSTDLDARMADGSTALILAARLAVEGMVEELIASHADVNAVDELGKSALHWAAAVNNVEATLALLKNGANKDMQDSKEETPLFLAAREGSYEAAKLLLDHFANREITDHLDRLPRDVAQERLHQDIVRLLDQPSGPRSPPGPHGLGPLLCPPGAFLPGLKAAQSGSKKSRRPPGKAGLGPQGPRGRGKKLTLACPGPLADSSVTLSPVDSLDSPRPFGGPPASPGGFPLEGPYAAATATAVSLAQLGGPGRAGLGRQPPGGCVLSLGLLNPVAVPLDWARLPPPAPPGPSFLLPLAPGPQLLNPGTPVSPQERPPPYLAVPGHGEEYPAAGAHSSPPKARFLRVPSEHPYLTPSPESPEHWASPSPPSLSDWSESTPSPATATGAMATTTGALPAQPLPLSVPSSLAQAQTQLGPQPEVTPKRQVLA
Chain of Torsin-1A-interacting protein 2 (Homo sapiens) (Q8NFQ8 whole entry, looked up): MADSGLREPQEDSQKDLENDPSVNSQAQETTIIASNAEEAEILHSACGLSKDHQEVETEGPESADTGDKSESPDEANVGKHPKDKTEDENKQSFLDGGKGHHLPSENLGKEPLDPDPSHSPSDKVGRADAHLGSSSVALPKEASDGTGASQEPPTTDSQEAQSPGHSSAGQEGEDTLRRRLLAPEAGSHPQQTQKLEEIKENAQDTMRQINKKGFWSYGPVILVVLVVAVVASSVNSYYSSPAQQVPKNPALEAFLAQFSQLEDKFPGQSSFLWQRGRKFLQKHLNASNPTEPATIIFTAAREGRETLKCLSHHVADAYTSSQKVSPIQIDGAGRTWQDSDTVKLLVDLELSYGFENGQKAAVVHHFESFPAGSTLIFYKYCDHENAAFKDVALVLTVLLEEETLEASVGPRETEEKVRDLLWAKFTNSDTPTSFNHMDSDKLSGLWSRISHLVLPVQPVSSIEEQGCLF
Chain of Dickkopf-related protein 1 (Homo sapiens) (O94907 whole entry, looked up): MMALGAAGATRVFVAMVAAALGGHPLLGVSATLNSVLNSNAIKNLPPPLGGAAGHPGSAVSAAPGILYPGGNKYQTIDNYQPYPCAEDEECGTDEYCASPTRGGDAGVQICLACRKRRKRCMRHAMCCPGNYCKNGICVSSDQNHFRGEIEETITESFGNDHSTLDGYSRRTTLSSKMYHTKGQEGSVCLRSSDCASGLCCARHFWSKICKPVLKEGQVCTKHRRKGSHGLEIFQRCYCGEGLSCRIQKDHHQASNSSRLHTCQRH
Chain of Epidermal growth factor receptor (Homo sapiens) (P00533 whole entry, looked up): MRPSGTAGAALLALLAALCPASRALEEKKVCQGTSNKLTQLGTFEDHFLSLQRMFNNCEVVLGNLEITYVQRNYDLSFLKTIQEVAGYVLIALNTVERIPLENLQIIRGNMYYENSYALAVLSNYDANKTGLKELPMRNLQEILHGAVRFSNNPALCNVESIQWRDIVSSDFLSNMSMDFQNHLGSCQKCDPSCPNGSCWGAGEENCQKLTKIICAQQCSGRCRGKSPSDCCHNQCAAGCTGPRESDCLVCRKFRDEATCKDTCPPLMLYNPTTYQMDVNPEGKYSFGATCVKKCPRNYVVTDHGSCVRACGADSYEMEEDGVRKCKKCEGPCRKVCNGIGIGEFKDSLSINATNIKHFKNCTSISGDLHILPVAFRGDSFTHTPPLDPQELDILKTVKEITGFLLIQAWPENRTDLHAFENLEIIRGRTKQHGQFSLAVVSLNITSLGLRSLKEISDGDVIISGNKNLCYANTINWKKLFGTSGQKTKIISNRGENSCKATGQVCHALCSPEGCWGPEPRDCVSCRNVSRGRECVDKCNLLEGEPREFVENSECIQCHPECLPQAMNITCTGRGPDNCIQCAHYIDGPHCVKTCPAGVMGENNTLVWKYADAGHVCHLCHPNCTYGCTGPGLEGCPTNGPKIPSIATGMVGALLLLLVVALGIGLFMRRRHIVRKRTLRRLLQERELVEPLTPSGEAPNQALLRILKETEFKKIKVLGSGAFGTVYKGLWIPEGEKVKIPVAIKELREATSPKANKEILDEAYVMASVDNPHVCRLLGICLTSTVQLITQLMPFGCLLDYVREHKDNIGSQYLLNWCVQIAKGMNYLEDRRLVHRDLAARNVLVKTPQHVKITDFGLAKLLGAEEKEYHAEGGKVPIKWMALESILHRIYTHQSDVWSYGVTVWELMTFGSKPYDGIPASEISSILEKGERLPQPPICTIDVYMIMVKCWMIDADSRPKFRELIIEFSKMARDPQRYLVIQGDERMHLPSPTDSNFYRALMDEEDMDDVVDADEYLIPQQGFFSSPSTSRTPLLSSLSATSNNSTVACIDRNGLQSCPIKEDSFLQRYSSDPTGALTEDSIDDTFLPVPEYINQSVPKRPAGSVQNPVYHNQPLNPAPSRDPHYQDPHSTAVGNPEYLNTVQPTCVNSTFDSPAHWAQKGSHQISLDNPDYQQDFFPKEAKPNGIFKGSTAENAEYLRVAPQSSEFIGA
Chain of Fibroblast growth factor 10 (Homo sapiens) (O15520 whole entry, looked up): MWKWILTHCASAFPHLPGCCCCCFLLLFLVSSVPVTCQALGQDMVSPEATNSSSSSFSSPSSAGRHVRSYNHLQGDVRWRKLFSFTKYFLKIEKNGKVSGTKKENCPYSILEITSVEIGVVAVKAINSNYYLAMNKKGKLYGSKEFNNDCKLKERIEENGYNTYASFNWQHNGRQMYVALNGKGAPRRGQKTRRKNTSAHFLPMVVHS
Chain of Follistatin-related protein 3 (Homo sapiens) (O95633 whole entry, looked up): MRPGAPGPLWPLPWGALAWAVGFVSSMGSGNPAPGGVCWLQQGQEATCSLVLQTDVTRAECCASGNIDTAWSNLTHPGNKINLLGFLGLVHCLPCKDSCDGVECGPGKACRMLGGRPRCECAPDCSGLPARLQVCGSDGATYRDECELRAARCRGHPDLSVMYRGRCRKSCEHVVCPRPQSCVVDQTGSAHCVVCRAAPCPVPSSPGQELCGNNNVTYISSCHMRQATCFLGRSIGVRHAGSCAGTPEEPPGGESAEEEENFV

As to `CC(C)CNC(=O)[C@@H]1c2ccccc2C(=O)N(CC23CC4CC(CC(C4)C2)C3)[C@H]1c1ccc(CO)cc1`, the composite z-score in [1] was 0.797; in test [5] it was 2.69; in test [7], -0.121; in test [8], 0.264; in test [9], 0.953; in test [10], -0.146. The composite z-score is 0.248 in test [11]; 0.031 in [12]; 0.446 in [13]; 0.124 in [15]; 1.02 in [16]; 0.0591 in [17]. The composite z-score in test [18] is 0.777; in test [19] it was -0.0314; in test [20], 0.471. Further, the z-score in test [2] was -0.998 (inactive); in test [3], -1.88 (inactive); in test [4], -0.243 (inactive); in test [6], -0.109 (inactive); in [14], -1.46 (inactive).
As for `C=C(COC)C(=O)CC[C@@H](OC(=O)c1cccnc1)c1cccc(OCCO)c1`, the composite z-score in [1] is 1.37; in [5], 1.35; in test [7], 0.0932; in test [8], 0.873; in test [9], 0.693; in test [10], -0.0922. Moreover, the composite z-score in test [11] is 0.709; in test [12], 0.119; in [13], 0.618; in test [15] it was 1.27; in test [16] it was -0.284; in test [17], -0.0749. For the same compound, the results for the composite z-score in [18], in [19] and in test [20] were 0.652, 0.284 and 1.37, respectively. Moreover, the z-score in test [2] is -0.686 (inactive); in test [3], -1.14 (inactive); in test [4], -0.632 (inactive); in test [6], 0.726 (inactive); in [14], 3.33 (inactive).
Take `O=C1c2ccccc2[C@@]2(Cc3ccccc3N(Cc3ccccc3)C2=O)[C@H](c2ccc(CO)cc2)N1Cc1ccccc1`: the composite z-score in test [1] was 0.131; in test [5], 0.118; in test [7], -0.0321; in [8], -0.945; in [9] it was -1.15; in [10], -0.218. Besides, the composite z-score was 1.45 in test [11]; 0.617 in [12]; 0.819 in [13]; -0.74 in test [15]; -1.37 in test [16]; -0.949 in test [17]. In addition, the composite z-score in [18] was -0.604; in test [19], -0.868; in [20], 0.58. Also, the z-score was -0.82 (inactive) in test [2]; -0.678 (inactive) in test [3]; 15.9 (active) in test [4]; -0.737 (inactive) in test [6]; 1.18 (inactive) in test [14].
In the case of `CO[C@H]1O[C@H](CO)[C@@H](OC(=O)Nc2ccccc2)[C@@H]2OC(=O)[C@H](Cc3ccccc3)C/C=C/C[C@@H](Cc3ccccc3)C(=O)O[C@@H]12`, the composite z-score is 1.55 in [1]; 2.58 in test [5]; -0.104 in test [7]; 0.107 in test [8]; 0.702 in test [9]; 0.0308 in test [10]. Further, the composite z-score in test [11] amounted to 1.46; in test [12] it was 0.273; in test [13] it was 0.651; in test [15] it was 1.04; in [16] it was 0.56; in test [17], 0.0366. The composite z-score in test [18] was found to be 0.877; in [19] it was 0.048; in test [20] it was 1.14. Also, the z-score in [2] is -1.03 (inactive); in test [3] it was -0.0378 (inactive); in test [4] it was 1.9 (inactive); in [6], 0.588 (inactive); in [14], -0.724 (inactive).
For `CCOC(=O)C[C@H]1[C@H](OC(=O)Cc2ccc3c(c2)OCO3)[C@@H](NC(=O)c2ccccc2)c2cc(OCCCO)ccc2N1C(=O)Cc1ccc(OC)cc1`, the composite z-score is 0.498 in [1]; 0.837 in [5]; -0.0915 in [7]; 0.0752 in test [8]; 0.206 in test [9]; -0.0978 in test [10]. The composite z-score in [11] is -0.1; in test [12] it was -0.386; in test [13], -0.167; in test [15], 0.236; in [16], 0.227; in [17], 0.237. In addition, the composite z-score was 0.339 in [18], 0.0486 in test [19] and -0.296 in [20]. Also, the z-score in test [2] is -2.62 (inactive); in test [3], -0.91 (inactive); in [4], -0.602 (inactive); in test [6], -0.429 (inactive); in test [14], -2.62 (inactive).
Regarding `[N-]=[N+]=NCc1ccccc1C[C@]1(C(=O)O)COC(c2ccc(OCCCO)cc2)=N1`, the composite z-score was -0.486 in test [1]; -0.0986 in test [5]; -0.0252 in [7]; -0.389 in test [8]; -0.614 in [9]; -0.0702 in [10]. Moreover, the composite z-score in test [11] was 0.991; in test [12] it was 0.261; in [13], 1.12; in test [15], -0.472; in test [16] it was -1.19; in test [17] it was -0.756. Also, the composite z-score is -0.757 in [18], -1.27 in [19] and 0.616 in test [20]. The z-score in [2] is 0.493 (inactive); in test [3], 0.612 (inactive); in test [4] it was -0.0738 (inactive); in test [6] it was 0.398 (inactive); in test [14] it was 0.544 (inactive).
Consider `COCCOC(=O)N1C(=O)[C@@]2(c3cc(C#CC4=CCCCC4)ccc31)[C@H](c1ccccc1OCCO)N1[C@H](c3ccccc3)[C@H](c3ccccc3)OC(=O)[C@H]1[C@@H]2C(N)=O`, for which the composite z-score in test [1] is 1.56; in test [5], 1.66; in test [7], -0.107; in [8] it was 1.39; in [9] it was 1.1; in test [10], -0.0211. In addition, the composite z-score in test [11] was 1.35; in test [12], -0.0668; in [13], -0.144; in [15], 1.29; in test [16] it was 1.31; in [17], 0.766. For the same compound, the composite z-score in test [18] worked out at 1.2; in test [19], 0.912; in test [20], 0.557. Also, the z-score in test [2] was 0.05 (inactive); in test [3], -0.96 (inactive); in test [4], 1.69 (inactive); in [6], 2.66 (inactive); in test [14], -3.87 (inactive).
Take `COC(=O)[C@@]1(Cc2ccccc2CN=[N+]=[N-])COC(c2ccc(OCCCO)cc2)=N1`: the composite z-score in test [1] is 1.26; in [5], 3.04; in test [7], 0.175; in test [8], -1.69; in test [9], -1.25; in test [10], -0.442. Moreover, the composite z-score in test [11] is 1.97; in test [12], 0.269; in test [13], 1.23; in [15] it was -1.76; in test [16] it was -1.02; in test [17], -1.76. In addition, the composite z-score in [18] is -1.68; in test [19], -3.61; in [20] it was -1.48. Besides, the z-score was -1.38 (inactive) in [2]; -6.67 (inactive) in test [3]; -1.9 (inactive) in test [4]; 0.441 (inactive) in test [6]; 0.861 (inactive) in [14].
In the case of `CCC(CC)C(O)C1C=CC2C(=O)N(C)C(=O)C2N1N1CCCCC1` (stereo not given), the composite z-score in [1] worked out at 1.36; in test [5] it was 3.42; in test [7], 0.0353; in [8] it was 0.334; in [9], 1.04; in [10], 0.0142. The composite z-score amounted to 0.669 in test [11]; 1.72 in test [12]; 0.906 in test [13]; 0.91 in test [15]; 0.93 in test [16]; 0.411 in [17]. Besides, the figures for the composite z-score in [18], in [19] and in test [20] were 1.43, 0.233 and 0.539, respectively. The z-score was -0.059 (inactive) in [2]; 0.274 (inactive) in [3]; -0.537 (inactive) in [4]; -1.29 (inactive) in [6]; 1.58 (inactive) in [14].
